Bioassay records (PubChem)
USP1 inh: USP1/UAF1 (human) deubiquitinase inhibition. O94782. recombinant USP1/UAF1, Ub-Rhodamine cleavage fluorescence. Potency, µM (top dose mostly 57.1 µM), inactives show at the top dose activity change, negative = inhibition, actives largely listed as inhibitors. 390,000 compounds, 0.23% hits. AID 743255; active means well fitted inhibition curve with a large enough effect; inconclusive means small, poorly fitted or top-dose-only effect; inactive means no such curve, though single readings can be large or run the other way; further: potency means the concentration at half of the fitted maximal effect; on the % scale 0 is the no-effect control and ±100 the full control effect; nearly all actives have a fitted effect of over 60% in size
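USP1/UAF1 complex (1 nM) preincubated 15 min at room temperature with compound, then Ub-Rho substrate (150 nM final) added. Kinetic fluorescence at 480/540 nm over 6 reads at 60 s intervals; 50 mM HEPES pH 7.8, 0.5 mM EDTA, 0.1 mg/ml BSA, 1 mM TCEP, 0.01% Tween-20.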
D1 agonist: human D1 receptor agonism | 360,000 compounds, 1% hits | activation, % at 2 µM | HEK293 T-REx D1 cells, calcium flux, agonist mode | AID 504660 | P21728; further: 0% is about no effect
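Agonism was scored from calcium flux recorded over 180 s (1 read/s) after pintool compound addition, following a 10-cycle baseline. Cells were inducible force-coupled HEK293 TREx D1, plated overnight at 30 C and loaded with no-wash calcium dye.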
D1 antagonist: antagonists of human D1 dopamine receptor; P21728; HEK293 TREx D1 cells, calcium flux, dopamine EC80; stronger effect = lower value; activity change, negative = inhibition, % at 10 µM; 360,000 compounds, 3.2% hits; in the data active means activity change below about -30%; further: on the % scale 0 is the no-effect control and ±100 the full control effect
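Tetracycline-induced HEK293 T-REx cells with force-coupled D1 receptor were loaded with a no-wash calcium dye. Compound was added after a 10 s baseline and read kinetically for 180 s; EC80 dopamine was then added and calcium flux followed another 180 s.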
TRHR ag: TRH receptor (human) agonism | P34981 | TRHR cells, calcium flux fluo-8, FDSS agonist mode | activation, % at 2 µM | 360,000 compounds, 0.18% hits | AID 493084; further: 0% is about no effect
Target sequence (P34981 whole entry, looked up): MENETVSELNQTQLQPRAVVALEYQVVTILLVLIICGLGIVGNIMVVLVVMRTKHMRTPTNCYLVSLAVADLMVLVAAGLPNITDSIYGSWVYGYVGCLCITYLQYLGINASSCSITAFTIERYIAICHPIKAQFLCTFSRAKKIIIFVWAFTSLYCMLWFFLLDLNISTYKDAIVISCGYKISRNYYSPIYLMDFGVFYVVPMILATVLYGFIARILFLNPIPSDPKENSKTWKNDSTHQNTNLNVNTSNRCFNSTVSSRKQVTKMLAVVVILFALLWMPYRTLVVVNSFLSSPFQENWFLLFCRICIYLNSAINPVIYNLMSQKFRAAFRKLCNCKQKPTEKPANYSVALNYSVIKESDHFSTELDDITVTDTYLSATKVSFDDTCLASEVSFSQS
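In this calcium-flux screen, cells bearing human TRHR are dye-loaded with fluo-8, baselined for 10 cycles, then exposed to library compounds; positive kinetic calcium responses during the agonist phase mark hits, with TRH as control.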
D1 PAM: potentiators of human D1 dopamine receptor. HEK293 TREx D1 cells, calcium flux, dopamine EC20 potentiation. 360,000 compounds, 0.036% hits. P21728. potentiation, % at 10 µM; in the data active means potentiation above about 30%; further: 0% is about no effect
TRHR PAM: TRH receptor (human) allosteric enhancement; P34981; TRHR cells, fluo-8 calcium fluorescence, EC20 TRH enhancement; enhancement, % at 2 µM; 360,000 compounds, 0.66% hits; AID 493056; in the data active means enhancement above about 30%; further: 0% is about no effect
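Enhancer read-out: after compound pinning and an initial kinetic agonist-mode read, an EC20 of TRH (10 nM final) was injected and fluo-8 calcium signal (Ex 480/Em 530) followed at 1 s/cycle for 100 cycles in TRHR-expressing cells.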
* = called active by the depositor; ? = inconclusive; / = no result shown. Sampled rows, rich in hits. Any-hit rate of the full collection: about 4.4%. Unless noted, no stated cut-off is given here; in the data, active means activation above about 30%; inactive means the rest.

SMILES	USP1 inh	D1 agonist	D1 antagonist	TRHR ag	D1 PAM	TRHR PAM
Cc1sc2ncn(CC(=O)NCCCC(=O)N3CCN(Cc4ccc5c(c4)OCO5)CC3)c(=O)c2c1C	-13%	0	0	0	-12	31*
Cc1cccc(-n2nc(C)c3c2NC2=C(C(=O)CCC2)C3c2ccccn2)c1 (configuration not stated)	-18%	3	21	0	-3	-13
CCN(C(=O)C(=O)Nc1ccc2nc3n(c(=O)c2c1)CCCCC3)c1ccc(F)cc1	-29%	1	-39*	-1	2	4
CCS(=O)(=O)N1CC(=O)N(c2cccc(Cl)c2C)C(C)(C(=O)NC2CCCCC2)C1 (configuration not stated)	-20%	-1	0	0	0	-3
Cn1c(=O)c2c(c3ccccc31)OC(=O)CC2c1cccc(F)c1 (configuration not stated)	-24%	-1	-3	1	-4	-7
CCOC(=O)C1=NN(C(=O)c2ccc(C)cc2)C(O)(c2ccc(Cl)cc2)C1 (configuration not stated)	-11%	158*	-28	49*	3	-2
CCC1CN(C(=O)N2CCC(C(=O)NCCC3=CCCCC3)CC2)c2cc(C)ccc2O1 (configuration not stated)	-4%	1	-31*	0	-3	-7
Cc1ccc(-n2c3c(c(=O)[nH]c2=O)C(NC(=O)C(C)(C)C)(C(F)(F)F)C(=O)N3)cc1 (configuration not stated)	-5%	-1	-74*	0	-5	-1
CCOc1ccc(NC(=O)CCC(=O)NNS(=O)(=O)c2ccccc2[N+](=O)[O-])cc1	-8%	224*	4	102*	-4	4
CC1CCN(C(=S)NC(=O)c2cccc([N+](=O)[O-])c2)CC1	-27%	2	12	0	4	1
COC(=O)c1sccc1S(=O)(=O)N(CC(=O)NCc1ccc(F)cc1)c1ccccc1	-23%	4	4	0	-4	-5
CCOC(=O)c1c(S(=O)(=O)N2CCN(c3cc(Cl)ccc3C)CC2)c(C)n(C)c1C	-2%	6	6	-1	-8	-8
COc1ccc(-c2nc(CCNC(=O)Cc3ccc(F)cc3)cs2)cc1	-11%	1	18	-1	-3	-1
O=C(O)CCC(NC(=O)c1ccc(Cl)cc1)C(=O)O (configuration not stated)	-10%	1	-32*	0	-4	0
CN(C)CC/C=C1/c2ccccc2CS(=O)(=O)c2ccccc21	-14%	/	/	/	/	/
C=C(C)CSC1=C(C#N)C(c2ccsc2)CC(=O)N1 (configuration not stated)	1%	5	-39*	-1	1	-5
CC1(CC(=O)N/N=C/c2ccc(-c3cccc(C(F)(F)F)c3)o2)OCCO1	-25%	3	-37*	-1	-7	4
CCn1c(SCC(=O)Nc2ccc(OC)c(OC)c2)nnc1-c1cnccn1	-10%	2	7	0	0	-1
CC(C)Oc1ccc(CNC(=O)c2cnc3sc(N4CCCCCC4)nn3c2=O)cc1	-4%	1	4	0	-6	-2
Cc1ccc(-c2noc(CN(C3CCCCC3)S(=O)(=O)c3ccc(C)cc3)n2)cc1	-10%	5	6	1	-1	-10
O=C(CN1CCN(S(=O)(=O)N2CCCCC2)CC1)Nc1ccc(Cl)c(Cl)c1	-16%	43*	-79*	-1	-13	-2
CCOC(=O)C1Nc2ccc(C(=O)O)cc2C2C=CCC12 (configuration not stated)	18µM*	0	-10	0	1	16
CCOc1cc(C(=O)Nc2ccc(N3CCOCC3)cc2)cc(Br)c1OC	-20%	0	9	0	-2	6
CCn1c(=O)c2cc(C(=O)Nc3cc(F)ccc3F)sc2c2ccccc21	-12%	0	14	1	5	9
O=C(NCc1cccc(F)c1)c1cccc2c1C(=O)c1ccc(N3CCC(Cc4ccccc4)CC3)cc1S2(=O)=O	7.9µM*	/	/	/	/	/
SMILES	USP1 inh	D1 agonist	D1 antagonist	TRHR ag	D1 PAM	TRHR PAM
Cc1ccc(Nc2cc(C)c3c(O)cccc3n2)cc1C	-11%	35*	-49*	10	-18	-1
O=C(Cn1nc(-c2ccc(Cl)cc2)ccc1=O)NCc1ccc2c(c1)OCO2	-17%	1	-7	0	-2	4
Cc1ccc(C)c(NC(=O)CSc2nccn2-c2cccc(C)c2C)c1	-5%	9	-15	0	-4	0
COc1cccc(CSc2nc3cc(OC)c(OC)cc3c3nc(CCn4nc(C)cc4C)nn23)c1	-22%	-2	6	0	-2	7
COc1ccc(C(=O)COc2ncnc3cc(Cl)ccc23)cc1	-16%	4	-12	-1	-9	36*
CCCOc1ccc(C2c3c(oc4ccccc4c3=O)C(=O)N2c2nnc(C(C)C)s2)cc1 (configuration not stated)	-26%	-1	13	0	-1	5
Cc1c(CNC2CCCCC2)c(C(=O)O)c(C)n1Cc1c(F)cccc1Cl	-8%	-2	10	1	-1	-3
COc1ccccc1C(=O)N1c2ccccc2C(C)(c2ccc(Cl)cc2)CC1(C)C (configuration not stated)	?	5	4	1	4	-12
CCN(CC)CCNC(=O)c1cc2cc3ccc(OC)cc3nc2o1	-8%	1	-35*	0	9	-8
Cc1ccc(NS(=O)(=O)c2ccc(C(=O)N3CC(C)CC(C)C3)cc2)cc1 (configuration not stated)	-27%	73*	-42*	11	1	-6
COc1ccc(/C=C/C(=O)N2CCCc3ccccc32)c(OC)c1	-10%	10	-3	-1	-8	5
O=C(Nc1ccc(F)cc1)c1cccc(N2C(=O)C3C4C=CC(C5CC45)C3C2=O)c1 (configuration not stated)	-12%	13	-38*	0	-2	-8
COc1ccc2[nH]c3c(c2c1)CCN1C(=O)N([C@@H](C)C(=O)NCCc2ccc(F)cc2)C(=O)[C@]31C	-5%	1	-85*	-1	-6	3
CCN1CCc2c(sc(NC(=O)c3ccc(S(=O)(=O)N(C)c4ccccc4)cc3)c2C(=O)NC)C1	?	175*	5	48*	7	7
O=C(CSC(=S)N1CCCC1)N1CCN(S(=O)(=O)c2cccc(F)c2)CC1	-18%	1	-16	0	-6	20
